ELG1 genotox: qHTS screen for small molecules that induce genotoxicity in human embryonic kidney (HEK293T) cells expressing luciferase-tagged ELG1 | HEK293T ELG1-luciferase reporter, luminescence, 16 h | 1.3% of 330,000 active | Potency, µM (doses to about 46 µM), without a hit: at the top dose activity change, positive = activation, actives largely listed as activators | AID 504466, 2011; further: % of control where 0% means no effect; nearly all actives have a fitted effect of over 60% in size
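Screening used a luciferase reporter fused to human ELG1 in HEK293T cells. Luminescence was read on a CCD plate imager after 16 hr exposure and 30 min ONE-Glo incubation.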
FLuc modulator: qHTS profiling assay for firefly luciferase inhibitor/activator using purifed enzyme and Km concentrations of substrates (counterscreen for miR-21 project); Luciferin 4-monooxygenase (Photinus pyralis), P08659; purified FLuc, Km substrates, luminescence inhibition; Potency, µM (titrated, usually from 57.5 µM), inactives show at the top dose activity change, negative = inhibition, hits mostly inhibitors; 6.9% of 360,000 active;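 further: plate controls were vehicle for no effect and reference inhibitor for full effect; nearly all actives have a fitted effect of over 55% in size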
Target sequence (P08659 whole entry, looked up): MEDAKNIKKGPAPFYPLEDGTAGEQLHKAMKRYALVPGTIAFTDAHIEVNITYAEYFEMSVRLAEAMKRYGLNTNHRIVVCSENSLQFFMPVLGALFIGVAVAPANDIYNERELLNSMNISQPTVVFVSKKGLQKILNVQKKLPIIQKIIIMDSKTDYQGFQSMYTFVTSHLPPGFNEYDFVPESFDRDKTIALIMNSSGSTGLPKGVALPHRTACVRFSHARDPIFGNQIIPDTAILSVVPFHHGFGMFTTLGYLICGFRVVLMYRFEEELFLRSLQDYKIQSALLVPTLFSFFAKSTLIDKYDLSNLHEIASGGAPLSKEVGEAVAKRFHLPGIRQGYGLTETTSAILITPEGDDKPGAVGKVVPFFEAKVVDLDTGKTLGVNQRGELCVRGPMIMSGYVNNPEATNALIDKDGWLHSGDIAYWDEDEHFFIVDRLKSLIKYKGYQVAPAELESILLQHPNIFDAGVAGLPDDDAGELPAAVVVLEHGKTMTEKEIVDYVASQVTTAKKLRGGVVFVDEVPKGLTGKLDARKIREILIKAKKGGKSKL
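Purified P. pyralis luciferase (10nM final) with 10uM D-luciferin and 10uM ATP (Km levels) in 50mM Tris acetate pH 7.5, 10mM Mg acetate, 0.01% Tween-20, 0.05% BSA; qHTS 6-point titration, ~60 µM downward; luminescence read.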
ELG1 repair inh: qHTS screen for small molecules that inhibit ELG1-dependent DNA repair in human embryonic kidney (HEK293T) cells expressing luciferase-tagged ELG1; HEK293T ELG1-luciferase reporter, luminescence, 16 h; DNA damage induced by 5-fluorouridine; AID 504467, 2011; 2.3% of 330,000 active; Potency, µM (highest dose often 46.1 µM), without a hit: at the highest dose activity change, negative = inhibition, actives largely listed as inhibitors; further: on the % scale 0 is the no-effect control and ±100 the full control effect; nearly all actives have a fitted effect of over 55% in size
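In this reporter screen, reduction of luminescence relative to DMSO vehicle indicated activity. Compounds and 5-fluorouridine were added together to 2,000 cells per well, incubated for 16 hr at 37 °C, then developed with ONE-Glo.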
Rab9 prom act: qHTS Assay for Rab9 Promoter Activators; Huh7 Rab9 promoter-luciferase reporter, luminescence, 24 h; Potency, µM (doses to about 9.22 µM), for the others: at the top dose activation, negative = inhibition, actives largely listed as activators; 2.8% of 320,000 active; AID 485297, 2010; further: % of control where 0% means no effect; nearly all actives have a fitted effect of over 60% in size
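Cells were plated at 1500 per well in reduced-serum medium with 10% FBS and left 2 h. Compound in DMSO was then added for 24 h at 37 °C. Reporter signal was read by luminescence after 10 min with luciferase detection reagent.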
SMN2 splice enh: qHTS Assay for Enhancers of SMN2 Splice Variant Expression; AID 1458, 2008; 2.8% of 210,000 active; Potency, µM (doses to about 46.1 µM), for inactives: at the top dose activity change, positive = activation, most hits filed as activators; HEK293 SMN2-luciferase splicing reporter, luminescence, 30-36 h; further: % of control where 0% means no effect; nearly all actives have a fitted effect of over 55% in size
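HEK293 cells carry an SMN2 […]–luciferase reporter in which exon 7 inclusion puts luciferase in frame. Cells were plated 10-12 h before compound addition, then incubated 30-36 h at 37C. ONE-Glo luminescence was read; sodium butyrate at 4.5 mM final served as control.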
NPC1 promoter act: qHTS Assay for NPC1 Promoter Activators. Huh7 NPC1 promoter luciferase reporter, 24 h. Potency, µM (titrated, usually from 9.22 µM), for inactives: top-dose activation, hits mostly activators. 2.4% of 320,000 active. AID 485313, 2010; further: % of control where 0% means no effect; nearly all actives have a fitted effect of over 60% in size
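NPC1 promoter–luciferase Huh7 cells; 24 h compound; luminescence.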
Active calls of the source: *; ? = inconclusive; · = no result given; [ ] = remark or other dose. An excerpt weighted towards active compounds, which were near 9.2% of everything screened. The call rests on the fitted dose curve; in most records, active means well fitted curve in the direction sought with a large enough effect; inconclusive means small, poorly fitted or top-dose-only effect, or another doubt; inactive means no such curve, though single readings can be large; an effect the other way counts as inactive or inconclusive. Potency means the concentration at half of the fitted maximal effect.

SMILES	ELG1 genotox	FLuc modulator	ELG1 repair inh	Rab9 prom act	SMN2 splice enh	NPC1 promoter act
CCN(CC)C(=S)SCC(=O)c1ccc(F)cc1	?	15µM*	?	2.5µM*	18µM*	2.5µM*
CCOC(=O)c1c(NC(=O)CCN2CCOCC2)sc(C)c1-c1ccccc1	-11%	2%	21µM*	-8%	·	-1%
C/C(=N\Nc1nc(N)cc(Cl)n1)c1cccc([N+](=O)[O-])c1	0%	?	18%	15%	-5%	21%
CCOC(=O)/C(=C/c1cn(C)c2ccccc12)NC(=O)c1ccccc1	-2%	-8%	2%	5%	·	12%
Cc1ccc(NC(=O)c2cc(-c3cccs3)nc3ccccc23)nc1	-15%	?	?	-9%	·	-4%
Cc1ccn2c(NC(C)(C)C)c(-c3cccs3)nc2c1	-6%	?	-15%	-12%	-17%	-6%
COc1ccc(-c2cc3ccc(O)cc3oc2=O)cc1	8.2µM*	4.8µM*	?	3.2µM*	·	1.3µM*
CCn1c(-c2ccc(F)cc2)cnc1SCC(=O)N1CCCCC1C (centres undefined)	6.5µM*	11µM*	?	?	1%	?
Cc1ccc(O)c(Nc2nc(-c3ccccc3)nc3ccccc23)c1	-1%	-3%	?	4%	·	0%
CCN(Cc1ccccc1)C(=O)c1c(C)oc2ncn(C)c(=O)c12	·	-1%	·	·	·	·
COc1cc(-c2noc(-c3ccc(N4CCN(C)CC4)c([N+](=O)[O-])c3)n2)cc(OC)c1OC	·	-7%	·	·	·	·
Cc1cc2nnc(SCC(=O)Nc3cc(S(=O)(=O)N4CCOCC4)ccc3Cl)n2c2ccccc12	-8%	-20%	18µM*	0%	-22%	-3%
Cc1ccc(NC(=O)C(C)OC(=O)CCC2CCCCC2)cc1 (centres undefined)	-1%	6%	12%	0%	·	-9%
N/C(=N\OC(=O)C12CC3CC(CC(C3)C1)C2)c1ccccc1	11%	4.8µM*	16%	1%	1%	16%
COc1cc(CC(NC(C)=O)C(=O)NC2CCN(c3nc(C)cc(C)c3C#N)CC2)cc(OC)c1 (centres undefined)	0%	5%	-10%	6%	-14%	-1%
CCN(CC)c1ccc2cc(C(=O)Nc3cccnc3N3CCOCC3)c(=O)oc2c1	6%	-17%	2%	-2%	·	-2%
O=C(CCS(=O)(=O)c1cccs1)NC1CCCCCC1	?	17µM*	?	3.5µM*	20%	2.8µM*
COc1ccc(NC(=O)C(Cc2c[nH]c3ccccc23)NC(=O)OC(C)(C)C)cc1 (centres undefined)	·	-7%	·	·	3%	·
CC1CC1c1ccc(/C=C(\C#N)C(=O)Nc2ccccc2Cl)o1 (centres undefined)	18%	19µM*	?	22%	?	16%
O=C(c1ccccc1)N1CCc2cc(CNS(=O)(=O)c3ccc(Cl)s3)ccc21	·	0%	·	·	·	·
COc1ccccc1C(=O)NCC(=O)OCC(=O)N1CC(C)OC(C)C1 (centres undefined)	0%	-3%	21%	-1%	·	-1%
CC(=O)c1c(C)[nH]c(-c2ccccc2)c1C	?	?	15%	-5%	?	2%
COc1ccc(NC(=O)CSc2nc(N)cc(N)n2)cc1S(=O)(=O)N1CCCCC1	1%	1%	9%	-6%	·	-5%
O=S(=O)(Nc1nc2ccccc2nc1NCc1ccco1)c1ccccc1	-7%	1%	-13%	-7%	14%	-1%
Cc1onc(-c2c(Cl)cccc2Cl)c1C(=O)Nc1nccs1	-22%	3%	23µM*	-2%	·	0%
SMILES	ELG1 genotox	FLuc modulator	ELG1 repair inh	Rab9 prom act	SMN2 splice enh	NPC1 promoter act
O=S(=O)(Nc1ccc(OC(F)F)cc1)c1ccc(-c2ccon2)s1	0%	-1%	-2%	0%	·	-5%
O=C(O)Cn1cc(/C=C2\SC(=O)N(c3ccccc3)C2=O)c2ccccc21	7%	12µM*	?	0%	1%	-1%
Cc1ccc(N2NC(=O)/C(=C/c3ccc(-c4ccc(Cl)c(C(=O)O)c4)o3)C2=O)cc1	0%	11µM*	4%	-3%	9%	0%
CCC(C)Nc1nc(N)c([N+](=O)[O-])c(N2CCCCCC2)n1 (centres undefined)	-5%	4%	-11%	-5%	·	-4%
Cc1ccccc1-c1nn(-c2ccc(F)cc2F)cc1CNCC(C)O (centres undefined)	-1%	-2%	-2%	-10%	·	-7%
CCCCN1c2ccccc2N(CCCO)c2cc(C)nnc21	-2%	12µM*	14%	3%	13%	13%
Cc1ccc(C(N)=Nc2ccccc2)cc1	7%	-7%	?	-1%	-2%[9.22 µM]	-3%
COc1ccc(CCn2nc(C)c([N+](=O)[O-])c2C)cc1	16µM*	12µM*	?	3.2µM*	·	3.2µM*
CC(=O)c1cccc(NC(=S)NC(=O)c2ccccc2Cl)c1	4%	?	24%	11%	17%	16%
Cc1ccc2[nH]c(C(=O)Nc3ccccc3)cc2c1	·	2.1µM*	·	·	·	·
COc1ccc(NC(=O)C2(c3ccc(NC(=O)c4ccc(C)cc4)cc3)CCCC2)cc1	2%	0%	14%	0%	-8%	-1%
COc1ccc(C(=O)/C=C/c2ccc(OC)c(O)c2)c(F)c1	16%	11µM*	?	-8%	-16%	5%
CCOc1cc2sc(N3CCC(C(=O)Nc4ccc(C)cc4C)CC3)nc2cc1Br	·	15µM*	·	·	?	·
CC(=O)c1sc(N/N=C\c2ccc(Br)cc2)nc1C	?	5.4µM*	?	?	?	?
CC(C)(C)n1ncc2c(=O)n(Cc3ccc(Cl)c(SC(F)(F)F)c3)cnc21	·	-1%	·	·	·	·
COc1ccc(NC(=O)CN(C)C(=O)c2cc(-c3ccco3)nc3ccccc23)cc1	-9%	17µM*	18µM*	-1%	·	-3%
Cc1cccc(C(=O)Nc2sc(-c3ccccc3)cc2C(=O)O)c1	?	11µM*	?	?	·	2.5µM*
Cc1ccccc1OCC(=O)Nc1cccc(NC(=O)c2ccco2)c1	-5%	11µM*	-24%	?	-4%	-2%
COC(=O)c1c(-c2cccs2)csc1NC(=O)c1ccc(C)cc1	·	5.4µM*	·	·	·	·
CN(C)c1nc(N(C)C)nc(N(C#N)CN2C(=O)c3ccccc3S2(=O)=O)n1	-5%	-3%	3%	3%	-7%	2%
COC(=O)C1C(=O)c2c([nH]c(C(=O)OCC3CCCO3)c2C)CC1C (centres undefined)	9.2µM*	8.5µM*	?	?	?	27%
CCc1nc2oc3cc(OC)ccc3c(=O)c2c(=O)n1Cc1ccccc1	5%	5%	-15%	10%	-27%	1%
